# TrxR1 substrate: is turned over as a substrate by rat TrxR1 | O89049 | purified TrxR1 substrate turnover, NADPH consumption readout | Potency, µM (highest dose often 114 µM), without a hit: top-dose activity change, negative = substrate turnover | actives 0.01% (n = 390,000) | AID 588456; note: nearly all actives have a fitted effect of over 50% in size
#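 Rat TrxR1, dispensed at 90 nM, was prereduced with 400 uM NADPH (final) for 5 min at ~22 deg C, then incubated with compound 15 min before 400 uM selenite. A first-read NADPH fluorescence drop versus no-compound background flagged substrates.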
# GALK inh: blocks human galactokinase activity; actives 0.007% (n = 270,000); Potency, µM (series often up to 57.5 µM), for the others: at the highest dose activity change, negative = inhibition, actives largely listed as inhibitors; P51570; Purified GALK, Kinase-Glo residual ATP luminescence
#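 Human GALK (5 nM) with 35 uM ATP and 100 uM galactose in 20 mM HEPES pH 8.0, 5 mM MgCl2, 60 mM NaCl, 1 mM DTT, 0.01% BSA. After 1 h at room temperature, leftover ATP was read by Kinase-Glo Plus luminescence.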
# rTrxR1 inhibitor: blocks rat thioredoxin reductase 1. Potency, µM (titrated, usually from 114 µM), for inactives: top-dose activity change, negative = inhibition, most hits filed as inhibitors. actives 1% (n = 390,000). AID 588453. O89049. recombinant rTrxR1, NADPH fluorescence consumption, selenite substrate; note: nearly all actives have a fitted effect of over 65% in size
#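 Rat TrxR1 (90 nM in the dispensed reagent) was pre-reduced with 400 uM NADPH for 5 min at room temperature, then incubated with compound for 15 min. After 400 uM selenite was added, NADPH fluorescence (Ex 340/Em 450 nm) was followed for 8 min.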
# RGS4 inh: inhibitors of human regulator of G protein signaling 4 | Transcreener GDP fluorescence polarization, RGS4-accelerated GTP hydrolysis | actives 0.039% (n = 390,000) | Potency, µM (series often up to 114 µM), inactives show at the top dose activity change, negative = inhibition, usual class: inhibitors; note: nearly all actives have a fitted effect of over 75% in size
# Target sequence (P49798 whole entry, looked up): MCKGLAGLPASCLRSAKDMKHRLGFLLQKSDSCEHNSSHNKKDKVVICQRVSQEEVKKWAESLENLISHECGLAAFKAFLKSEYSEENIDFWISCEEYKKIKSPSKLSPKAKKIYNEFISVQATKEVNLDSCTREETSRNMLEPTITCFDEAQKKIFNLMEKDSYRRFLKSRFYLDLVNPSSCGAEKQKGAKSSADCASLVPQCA
#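 MLSMR compounds (23 nl, pin-transferred) preincubated 10 min at room temperature with a 500nM (2x) first reagent, then RGS4 at 900nM (2x) plus Transcreener GDP mix added; fluorescence polarization (620/688 nm) read before and after 90 min at 30 °C.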
# Eya2 inh: inhibitors of human Eya2 phosphatase activity. O00167. recombinant Eya2, OMFP fluorescence dephosphorylation (OMFP is methylfluorescein phosphate). Potency, µM (titrated, usually from 76.9 µM), for inactives: at the highest dose activity, negative = inhibition, most hits filed as inhibitors. actives 0.006% (n = 330,000)
# Target sequence (O00167 whole entry, looked up): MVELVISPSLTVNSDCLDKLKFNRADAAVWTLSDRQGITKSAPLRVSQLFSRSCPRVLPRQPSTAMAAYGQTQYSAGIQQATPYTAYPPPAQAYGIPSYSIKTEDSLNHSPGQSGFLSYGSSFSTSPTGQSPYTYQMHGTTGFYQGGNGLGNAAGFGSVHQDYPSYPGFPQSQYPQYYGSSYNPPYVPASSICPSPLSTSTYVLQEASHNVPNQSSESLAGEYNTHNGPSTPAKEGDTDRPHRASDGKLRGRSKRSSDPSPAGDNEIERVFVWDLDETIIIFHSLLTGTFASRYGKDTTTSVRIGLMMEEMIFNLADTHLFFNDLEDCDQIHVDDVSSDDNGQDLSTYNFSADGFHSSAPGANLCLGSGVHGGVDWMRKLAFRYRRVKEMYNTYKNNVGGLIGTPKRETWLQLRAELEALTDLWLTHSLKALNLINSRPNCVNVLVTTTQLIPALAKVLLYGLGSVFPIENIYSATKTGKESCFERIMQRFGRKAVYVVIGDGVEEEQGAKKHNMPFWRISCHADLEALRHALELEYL
#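 Eya2 (0.2 uM) preincubated 10 min at ambient with compound, then OMFP substrate added at 50 uM; 10 min reaction in 50 mM HEPES pH 7.5, 50 mM NaCl, 5 uM MgCl2, 0.05% BSA, 1 mM DTT. Fluorescence read at Ex 485/Em 525 nm.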
# USP2a block: inhibitors of human ubiquitin-specific protease USP2a | O75604 | USP2 core, Ub-CHOP2 coupled fluorogenic reporter, 485/531 | Potency, µM (top dose mostly 38.3 µM), for the others: top-dose activity change, negative = inhibition, most hits filed as inhibitors | actives 0.01% (n = 330,000);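 note: plate controls were DMSO wells for no effect and full inhibition by NEM control for full effect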
#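 Cell-free coupled assay: 10nM USP2 core preincubated 30min RT with compound in Tris-HCl pH 8.0/CaCl2/CHAPS buffer, then 25nM Ub-CHOP2 and 25nM reporter substrate; fluorescence (Ex 485/Em 531) read after 60min RT, normalized to NEM inhibition, concentration-response curves fitted.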
# An asterisk follows results filed as active; i = inactive; ? = inconclusive; nt = not tested or not shown; ! = not confirmed by another sample; [ ] = dose if it differs, or a comment. Sampled rows, rich in hits. Any-hit rate of the full collection: about 1%. Calls come from the whole dose curve; as a rule, active = well fitted curve in the direction sought with a large enough effect; inconclusive = small, poorly fitted or top-dose-only effect, or another doubt; inactive = no such curve, though single readings can be large; an effect the other way counts as inactive or inconclusive. Unless noted, % is set by controls: 0 for no effect and ±100 for the full control effect; potency is the fitted concentration of half-maximal effect.
SMILES,TrxR1 substrate,GALK inh,rTrxR1 inhibitor,RGS4 inh,Eya2 inh,USP2a block
Cc1ccccc1C(=O)NC(=S)Nc1ccccc1C(=O)O,1%[57.1 µM],6%,2%[57.1 µM],-2%,3%,-2%
CCCCCCCCCOC(=O)CNc1nc(C#N)nc(NCC(=O)OCCCCCCCCC)n1,1%,nt,35%,14%,nt,nt
O=C(C=C1SCCS1)/C=C/c1ccco1,-9%,0%,40µM*,-52%,1%,3%
CC(NC(=O)CCl)c1ccc(Cl)c(Cl)c1 (stereo not drawn),-3%,0%,40µM*,-6%,-4%,2%
COc1cccc(C(=O)CN2CCN(S(=O)(=O)c3cccc([N+](=O)[O-])c3)CC2)c1,-1%,0%,8.9µM*,-16%,-19%,1%
CN1CCC2(CC1)N=C(c1ccc(F)cc1)C(=S)N2C(=O)c1ccccc1,0%,-1%,5µM*,-15%,-3%,2%
O=C(COc1ccccc1C(=O)Nc1cccc([N+](=O)[O-])c1)Nc1ccc(Br)cc1,5%,nt,36%,nt,nt,nt
CN1CC[C@H](c2c(O)cc(O)c3c(=O)cc(-c4ccccc4Cl)oc23)[C@@H](O)C1,-2%,nt,-1%,38%,nt,nt
CC1(OC(=O)C2CCCC2)C(=O)C=C2C=C(c3ccsc3)N(Cc3ccco3)C=C2C1=O (stereo not drawn),-2%,-1%,32µM*,-38%,-1%,1%
COC(=O)c1ccc([C@H]2Nc3ccc(S(=O)(=O)Nc4ccc(F)cc4)cc3[C@H]3C=CC[C@H]32)cc1,-3%,nt,71µM*,-24%,nt,nt
O=C(CNC(=O)C1CCCCC1)OCC(=O)c1ccccc1,0%,nt,4%,-17%,nt,nt
CCOC(=O)COc1ccccc1/C=C\[N+](=O)[O-],-2%,1%,2.8µM*,?,5%,3%
COc1cc(C(C[N+](=O)[O-])c2c(-c3ccccc3)cc3ccccn23)cc(OC)c1OC (stereo not drawn),0%,2%,1.8µM*,?,15%,-14%
COc1ccc(C(C)=O)cc1COC(=O)c1ccc2c(c1)OCO2,15%[57.1 µM],2%,?,-6%,-23%,0%
Cc1ccc(/C=C/c2onc(C)c2S(=O)(=O)N2CCC(C(=O)N3CC(C)Oc4ccccc43)CC2)cc1 (stereo not drawn),4%[57.1 µM],nt,18%[57.1 µM],2%,nt,nt
O=C(O)c1cc(N(Cc2ccccc2O)Cc2ccccc2O)ccc1O,1%,nt,40µM*,?,nt,nt
CCCCN(CCC#N)c1ccc(/C=C/c2ccnc3ccccc23)cc1,-2%,nt,15%,nt,nt,nt
CN(C)c1ccc(/C=C/c2ccnc3ccc(Br)cc23)cc1,-6%,nt,-8%,nt,nt,nt
CC1(C)CCC2=C(O1)c1ccccc1C(=O)C2=O,18µM*,nt,25µM*!,15µM*,-23%,nt
Cc1ccc(NC(=O)CN(C)C(=O)Cn2ncc(Cl)c(Cl)c2=O)cc1,-9%,0%,71µM*,4%,3%,-2%
N#Cc1ccc(NC(=O)COc2ccccc2C(=O)Nc2ccccc2)cc1,-9%,nt,-20%,nt,nt,nt
CCc1ccc2occ(CC(=O)Nc3c(C(=O)Nc4ccc(C)cc4)oc4ccccc34)c2c1,9%,nt,89µM*,?,nt,nt
CCOc1ccc(C(c2c(O)nc(SC)[nH]c2=O)c2c(O)nc(SC)[nH]c2=O)cc1,-1%,nt,28µM*,?,nt,nt
O=S1(=O)CCO[C@H]2CCCC[C@@H]2N1Cc1ccccc1Br,-5%,nt,-5%,nt,nt,nt
C=CC(=O)c1ccc(CCCCCC)cc1,17%[57.1 µM],nt,13µM*,2.7µM*,-11%,nt
SMILES,TrxR1 substrate,GALK inh,rTrxR1 inhibitor,RGS4 inh,Eya2 inh,USP2a block
N#Cc1nc(-c2ccc(OCc3ccccc3Cl)cc2)oc1N1CCCCCC1,40%,nt,20%,1%,nt,nt
COc1ccc(/[N+]([O-])=C/c2ccco2)cc1,-7%,nt,56µM*,-30%,2%,1%
Cc1cc(Br)c(NC(=O)CCl)c(Br)c1,1%,-1%,?,-17%,-1%,0%
CCCCOC(=O)c1ccc(Nc2ncnc3nc[nH]c23)cc1,6%,-2%,18%,-13%,0%,1%
CCOCCCNC(=O)/C(C#N)=C/c1ccc([N+](=O)[O-])o1,-6%[57.1 µM],10%,3.2µM*,-36%,-18%,3%
O=C(O)c1ccc2nc(-c3ccco3)c(-c3ccco3)nc2c1,15%,2%,2.2µM*,-35%,1%,1%
Cn1cnc([N+](=O)[O-])c1Sc1nc2ccccc2[nH]1,6%[57.1 µM],-5%,3.5µM*,-7%,3%,-2%
COC(=O)Cc1c(C)c2ccc3c(c2oc1=O)CN(Cc1ccccc1OC)CO3,i,nt,40µM*,-18%,nt,nt
CCS(=O)(=O)c1ncc(Cl)c(C(=O)Nc2ccccc2OC)n1,1%,4%,?,-11%,9%,2%
C#CCOCCOCCOCCNc1nc(N2CCN(C(=O)CCCCCCCCCCNC(=O)[C@H](CCCCN)n3cc(C[C@@H](C)CC)nn3)CC2)nc(N2CCN(C(=O)CCCCCCCCCCNC(=O)[C@H](CCCN=C(N)N)n3cc(C[C@@H](C)CC)nn3)CC2)n1,-2%,nt,-31%,?,?,10µM*
C(=C\c1ccnc2ccccc12)/c1ccc(-[n+]2cc[n+](-c3ccc(/C=C/c4ccnc5ccccc45)cc3)cc2)cc1,-15%,nt,-16%,nt,nt,nt
CCc1cc[n+](CC(=O)c2ccc(F)cc2)cc1C(=O)O,5%,nt,4%,nt,nt,nt
C[N+]1(CC(=O)c2ccc(I)cc2)CCOCC1,0%[57.1 µM],nt,-14%[57.1 µM],nt,nt,nt
CC1(C)CCc2cc(O)ccc2O1,2%,nt,17%,nt,nt,nt
O=C(Nc1ccccc1)c1ccc(Nc2c([N+](=O)[O-])cc([N+](=O)[O-])c3ccccc23)cc1,-17%,-1%,-16%,8%,0%,1%
Cc1ccc2ncc(C)c(/C=C/c3ccc(N(C)C)cc3)c2c1,-4%,nt,-6%,nt,nt,nt
COC(=O)c1ccccc1NC(=S)NC(=O)c1ccc(C)cc1,-9%,-2%,40µM*,-50%,-5%,-1%
CC1(C)Cc2c(C#N)c(OCC(=O)c3ccccc3)nc(-c3ccoc3)c2CO1,-4%,-2%,50µM*,-28%,-6%,1%

# Compound activity from PubChem BioAssay.
